Assay [1] is described as follows: qHTS assay to identify small molecule antagonists of the glucocorticoid receptor (GR) signaling pathway - cell viability counter screen (AID 720693). Note: nearly all actives have a fitted effect of over 55% in size. Background: qHTS replaces the single test concentration by a dilution series.
Assay [2] in a line: qHTS assay for identifying genotoxic compounds that show differential cytotoxicity against isogenic chicken DT40 cell lines with known DNA damage response pathways - wild type cell line (AID 743012). Note: nearly all actives have a fitted effect of over 60% in size. Note: potency is the fitted concentration of half-maximal effect. The essentials:
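300 wt DT40 cells/well; cpd (DMSO) pintool-transferred after ~0.5 h at 37 C/5% CO2; 40 h incubation; CellTiter-Glo added, 30 min RT; luminescence read.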

Assay [3] is described as follows: qHTS assay for identifying genotoxic compounds that show differential cytotoxicity against isogenic chicken DT40 cell lines with known DNA damage response pathways - Rev3 mutant cell line (AID 743014). Note: nearly all actives have a fitted effect of over 55% in size. Note: potency is the fitted concentration of half-maximal effect.
Assay [4] in a line: qHTS assay to identify small molecule antagonists of the androgen receptor (AR) signaling pathway - cell viability counter screen (AID 743033; note: nearly all actives have a fitted effect of over 45% in size; note: potency is the fitted concentration of half-maximal effect).
The target of assay [5] is Androgen receptor (Homo sapiens) (UniProt P10275). As to the kind of experiment: qHTS assay to identify small molecule antagonists of the androgen receptor (AR) signaling pathway (AID 743035; active = well fitted inhibition curve with a large enough effect in the signal ratio in the repeat runs, not every such curve was filed as active; the % refers to the signal ratio). Summed up:
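In this cell-based reporter screen, compounds were tested in concentration series against R1881-activated HEK293 cells expressing beta-lactamase under UAS control; after 16 h at 37C, FRET substrate was added and fluorescence read 2 h later.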

Assay [6] can be described thus: qHTS assay to identify small molecule antagonists of the androgen receptor (AR) signaling pathway using the MDA cell line - cell viability counter screen (AID 743041; note: nearly all actives have a fitted effect of over 45% in size; note: potency is the fitted concentration of half-maximal effect). Summed up: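 In this qHTS counter assay, fluorescence intensity after CellTiter-Fluor addition indicated viability of MDA-kb2 AR-luc cells given compounds and R1881 for 16 h at 37C.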
In assay [7] the target is Androgen receptor (Homo sapiens) (UniProt P10275). As to the kind of experiment: qHTS assay to identify small molecule antagonists of the androgen receptor (AR) signaling pathway using the MDA cell line (AID 743042; note: nearly all actives have a fitted effect of over 55% in size). Summed up:
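MDA-kb2 cells (human breast carcinoma, stably carrying an MMTV-luciferase reporter responsive to AR and GR) were plated at 3,000 cells/well and preincubated 5 hr at 37C, then given compound plus R1881 agonist for 16 h. ONE-Glo luminescence was read.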

Assay [8] deals with thyroid hormone receptor (rat, GH3 cells). As to the kind of experiment: qHTS assay to identify small molecule agonists of the thyroid receptor (TR) signaling pathway (AID 743066; calls by dose curve).
A short description of assay [9]: qHTS assay to identify small molecule antagonists of the estrogen receptor alpha (ER-alpha) signaling pathway - cell viability counter screen (AID 743074; calls by dose curve;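 note: HEK293 cells carrying ER-alpha-UAS-bla reporter stimulated with 17beta-estradiol; nearly all actives have a fitted effect of over 45% in size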; note: potency is the fitted concentration of half-maximal effect).
Assay [10] is described as follows: qHTS assay to identify small molecule antagonists of the estrogen receptor alpha (ER-alpha) signaling pathway using the BG1 cell line - cell viability counter screen (AID 743081).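 Note: compound given together with 17beta-estradiol as the ER stimulus; nearly all actives have a fitted effect of over 45% in size.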 Note: potency is the fitted concentration of half-maximal effect.
The next assay deals with Aromatase (Homo sapiens) (UniProt P11511). Kind of assay: qHTS assay to identify aromatase inhibitors (AID 743083). Note: nearly all actives have a fitted effect of over 55% in size. Note: potency is the fitted concentration of half-maximal effect.
Aromatase (Homo sapiens), sequence (P11511 whole entry, looked up): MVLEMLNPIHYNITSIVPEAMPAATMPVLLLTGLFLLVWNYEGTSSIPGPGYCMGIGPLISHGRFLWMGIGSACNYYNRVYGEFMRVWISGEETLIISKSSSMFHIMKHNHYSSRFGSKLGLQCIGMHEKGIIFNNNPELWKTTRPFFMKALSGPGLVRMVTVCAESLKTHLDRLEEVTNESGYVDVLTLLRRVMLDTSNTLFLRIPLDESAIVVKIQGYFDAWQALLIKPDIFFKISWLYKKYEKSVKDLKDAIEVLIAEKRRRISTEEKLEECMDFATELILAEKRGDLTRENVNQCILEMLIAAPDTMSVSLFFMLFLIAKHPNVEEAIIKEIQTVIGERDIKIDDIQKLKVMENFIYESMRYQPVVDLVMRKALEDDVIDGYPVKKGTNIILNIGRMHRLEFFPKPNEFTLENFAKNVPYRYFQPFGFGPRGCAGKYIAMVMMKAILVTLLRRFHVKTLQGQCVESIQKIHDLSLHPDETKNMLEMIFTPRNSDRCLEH
Assay [11] can be described thus: qHTS assay for identifying genotoxic compounds that show differential cytotoxicity against isogenic chicken DT40 cell lines with known DNA damage response pathways - Rad54/Ku70 mutant cell line (AID 743015). Note: nearly all actives have a fitted effect of over 60% in size. Note: potency is the fitted concentration of half-maximal effect.
Assay [12] is described as follows: qHTS assay to identify small molecule antagonists of the thyroid receptor (TR) signaling pathway - cell viability counter screen (AID 743064). Note: nearly all actives have a fitted effect of over 50% in size. Note: potency is the fitted concentration of half-maximal effect. The essentials:
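Plate GH3.TRE-Luc cells; incubate 4 h at 37 °C; add compound, then T3 to 1 nM final; incubate 23.5 h; add CellTiter-Fluor; incubate 30 min at 37 °C, 5% CO2; read fluorescence.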

Assay [13] can be described thus: qHTS assay to identify small molecule antagonists of the thyroid receptor (TR) signaling pathway (AID 743065). Note: nearly all actives have a fitted effect of over 55% in size. Note: potency is the fitted concentration of half-maximal effect. The essentials:
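GH3.TRE-Luc rat pituitary cells carrying two TR response elements driving luciferase were plated for 4 h, given compound plus 1 nM T3 (final), and incubated 23.5 h at 37 C. ONE-Glo luminescence measured reporter inhibition; CellTiter-Fluor fluorescence tracked cytotoxicity.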

In assay [14] the target is Estrogen receptor (Homo sapiens) (UniProt P03372). As to the kind of experiment: qHTS assay to identify small molecule antagonists of the estrogen receptor alpha (ER-alpha) signaling pathway (AID 743069; active = well fitted curve in the direction sought with a large enough effect in the signal ratio in the repeat runs, not every such curve was filed as active; the % refers to the signal ratio). Summed up:
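A 17beta-estradiol challenge was applied right after compound transfer to ER-alpha-UAS-bla HEK293 cells previously kept in charcoal-stripped serum. Plates stood 18 hr at 37C and 5% CO2; fluorescence was read following 2 hr FRET substrate loading at room temperature.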

For assay [15] the target is unchanged. As to the kind of experiment: qHTS assay to identify small molecule agonists of the estrogen receptor alpha (ER-alpha) signaling pathway (AID 743075; calls by dose curve;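 note: HEK293 GripTite cells with ER-alpha and UAS-driven beta-lactamase reporter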).
Assay [16] has the same target. As to the kind of experiment: qHTS assay to identify small molecule agonists of the estrogen receptor alpha (ER-alpha) signaling pathway using the BG1 cell line (AID 743079). Note: nearly all actives have a fitted effect of over 20% in size. Note: potency is the fitted concentration of half-maximal effect. The conditions noted are these: BG1Luc4E2 cells, ERE-luciferase agonist, 22 h; activation: at 70.3 µM (top of the series).
Assay [17] in a line: qHTS assay to identify small molecule antagonists of the estrogen receptor alpha (ER-alpha) signaling pathway using the BG1 cell line (AID 743080; calls by dose curve;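 note: BG1 cells stimulated with 17beta-estradiol alongside compound; nearly all actives have a fitted effect of over 25% in size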; note: potency is the fitted concentration of half-maximal effect). Summed up: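 Seeding, 24 h rest, compound transfer from DMSO, 17beta-estradiol addition, 21.5 h incubation, CellTiter-Fluor (30 min, 37 C), then ONE-Glo (30 min, room temperature): this sequence was run on BG1-Luc-4E2 reporter cells.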

Assay [18] deals with Androgen receptor (Homo sapiens) (UniProt P10275). Kind of assay: qHTS assay to identify small molecule agonists of the androgen receptor (AR) signaling pathway using the MDA cell line (AID 743040; note: nearly all actives have a fitted effect of over 20% in size). The essentials: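 Cell-based luciferase reporter: MDA-kb2, MMTV promoter (AR + GR response elements). 16 h compound exposure at 37C; ONE-Glo, 30 min RT, luminescence.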
Androgen receptor (Homo sapiens), sequence (P10275 whole entry, looked up): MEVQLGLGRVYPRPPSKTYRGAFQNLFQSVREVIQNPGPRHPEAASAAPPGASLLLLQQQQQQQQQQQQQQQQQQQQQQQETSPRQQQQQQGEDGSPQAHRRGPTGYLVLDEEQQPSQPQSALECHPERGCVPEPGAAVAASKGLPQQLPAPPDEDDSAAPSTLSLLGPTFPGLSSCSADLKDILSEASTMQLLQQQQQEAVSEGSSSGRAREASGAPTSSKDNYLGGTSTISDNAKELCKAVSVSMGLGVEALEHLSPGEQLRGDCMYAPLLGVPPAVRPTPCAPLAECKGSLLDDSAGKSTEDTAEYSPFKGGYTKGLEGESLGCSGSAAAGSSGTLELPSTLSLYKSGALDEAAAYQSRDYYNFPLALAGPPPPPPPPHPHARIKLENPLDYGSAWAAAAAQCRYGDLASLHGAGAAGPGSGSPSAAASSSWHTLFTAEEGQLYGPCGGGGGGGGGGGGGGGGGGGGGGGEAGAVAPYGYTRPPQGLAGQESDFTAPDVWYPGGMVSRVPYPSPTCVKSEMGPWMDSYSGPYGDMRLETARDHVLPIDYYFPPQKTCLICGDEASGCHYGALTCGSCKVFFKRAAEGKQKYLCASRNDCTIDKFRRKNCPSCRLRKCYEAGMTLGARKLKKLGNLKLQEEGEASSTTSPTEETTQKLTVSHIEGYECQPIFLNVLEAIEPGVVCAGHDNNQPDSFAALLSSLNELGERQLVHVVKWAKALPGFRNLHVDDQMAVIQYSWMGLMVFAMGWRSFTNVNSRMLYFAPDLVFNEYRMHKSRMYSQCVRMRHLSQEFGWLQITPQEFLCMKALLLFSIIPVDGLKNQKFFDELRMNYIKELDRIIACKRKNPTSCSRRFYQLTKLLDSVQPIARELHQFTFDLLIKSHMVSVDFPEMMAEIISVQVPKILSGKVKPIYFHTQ
For assay [19] the target is unchanged. Kind of assay: qHTS assay to identify small molecule agonists of the androgen receptor (AR) signaling pathway (AID 743036; active = well fitted activation curve with a large enough effect in the signal ratio in the repeat runs, with a control signal flat, not every such curve was filed as active; the % refers to the signal ratio). Summed up: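 Reporter line: GeneBLAzer AR-UAS-bla-GripTite (HEK293). Steps: plate cells, 4 h rest, add compounds, 16 h at 37C, add LiveBLAzer B/G substrate, 2 h at RT, read fluorescence.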

Several values for one entry are separate records, joined by “and”; a condition that tells them apart may be missing. Equal entries are not always repeated. Results filed as inconclusive are left out. The source holds several records for some structures; these can differ, active in one and inactive in another. Activity calls are given as the source filed them. Unless noted, calls come from the whole dose curve; as a rule, active = well fitted curve in the direction sought with a large enough effect in the repeat runs; inconclusive = weak or mixed curves; inactive = no such curve, though single readings can be large; an effect the other way counts as inactive or inconclusive.

Here are results for 14 compounds from PubChem BioAssay (Tox21).

Estrogen receptor (Homo sapiens), sequence (P03372 whole entry, looked up): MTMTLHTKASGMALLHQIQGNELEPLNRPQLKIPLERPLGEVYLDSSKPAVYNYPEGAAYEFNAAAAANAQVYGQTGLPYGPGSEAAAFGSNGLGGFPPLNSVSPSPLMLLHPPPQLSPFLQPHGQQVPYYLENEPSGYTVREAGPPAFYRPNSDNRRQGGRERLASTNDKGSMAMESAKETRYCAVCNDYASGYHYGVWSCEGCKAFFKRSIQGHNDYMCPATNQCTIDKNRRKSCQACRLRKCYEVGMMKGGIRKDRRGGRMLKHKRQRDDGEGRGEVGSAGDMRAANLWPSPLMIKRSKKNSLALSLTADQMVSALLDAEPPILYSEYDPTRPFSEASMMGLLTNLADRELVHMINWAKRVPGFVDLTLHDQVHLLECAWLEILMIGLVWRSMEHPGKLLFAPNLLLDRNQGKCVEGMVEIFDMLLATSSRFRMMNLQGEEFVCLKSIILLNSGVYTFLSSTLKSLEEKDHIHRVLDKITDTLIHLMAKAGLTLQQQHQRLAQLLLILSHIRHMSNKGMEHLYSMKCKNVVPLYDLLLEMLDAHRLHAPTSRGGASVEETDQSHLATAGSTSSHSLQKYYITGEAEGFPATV

Turning to `Cc1cc(O)c2c(O)c3c(O)cccc3cc2c1`, the Potency result in [1], in [2], in assay [3], in [4], in [5] and in [6] was “inactive” in each case. Besides, the Potency result (in [7]; in [9]; in assay [10]; with Aromatase (Homo sapiens)) was “inactive” throughout. For the same compound, the compound was called inactive in assay [8].

On to `CN1CCN(c2c(F)cc3c(=O)c(C(=O)O)cn4c3c2OCN4C)CC1`, for which the Potency result in assay [1], in assay [2], in [3], in assay [11], in assay [12] and in [13] was “inactive” each time. In addition, the Potency result (in assay [14]; in [9]; in assay [15]; in assay [17]; in [10]; with Aromatase (Homo sapiens)) was “inactive” throughout. The compound was called inactive in assay [8]. The Potency in [16] is 23.7 µM (active).

`CCc1nn(CCCN2CCN(c3cccc(Cl)c3)CC2)c(=O)n1CCOc1ccccc1`: the Potency result in assay [1] and in [15] was “inactive” each time. Moreover, the Potency in [3] is 7.5 µM (active); in assay [11], 5.96 µM (active) and 13.3 µM (active); in assay [4] it was 10.7 µM (active); in assay [6], 22.1 µM (active); in assay [12] it was 10.6 µM (active) and 26.6 µM (active); in assay [13], 11.9 µM (active) and 26.6 µM (active). The Potency in [9] is 23.9 µM (active); in assay [17] it was 7.5 µM (active) and 26.6 µM (active); in assay [10] it was 29.8 µM (active) and inactive; with Aromatase (Homo sapiens) it was 29.8 µM (active) and 33.5 µM (active).

Turning to `C/C=C/C=C/CCCCCCCO`, the Potency result in assay [1], in [6], in assay [14], in assay [9], in assay [15] and in assay [16] was “inactive” throughout. For the same compound, the Potency entry (in assay [10]; with Aromatase (Homo sapiens)) was “inactive” throughout. Also, the values for the Potency in assay [2], in assay [3] and in assay [11] were 21.7 µM (active), 30.6 µM (active) and 24.3 µM (active), respectively. For the same compound, the result in assay [8] was inactive.

For the compound `CCC(C)(O)CCC=C(C)C` (centres undefined), the Potency result in assay [1], in assay [2], in assay [11], in assay [4], in [13] and in assay [14] was “inactive” in each case. Besides, the Potency result (in [9]; in assay [15]; in assay [17]; in [10]; with Aromatase (Homo sapiens)) was “inactive” throughout. In assay [8], the call was inactive.

Consider `Cc1oc(C)c(C(=O)Nc2ccccc2)c1C`, for which the Potency entry in assay [1], in assay [12] and in assay [15] was “inactive” throughout. Further, the Potency was 13.7 µM (active) in assay [2]; 10.9 µM (active) in [3]; 13.7 µM (active) in [11]; 24.3 µM (active) in assay [13]; 13.7 µM (active) with Aromatase (Homo sapiens). In addition, the compound was called inactive in assay [8].

Consider `CN(C(=O)C(Cl)Cl)c1ccc(OC(=O)c2ccco2)cc1`, for which the Potency result in assay [1], in assay [4], in [5], in assay [18], in assay [6] and in assay [7] was “inactive” throughout. For the same compound, the Potency result (in assay [13]; in assay [9]; in assay [10]; with Aromatase (Homo sapiens)) was “inactive” in each case. The Potency in [2] was 26.6 µM (active). The result in assay [8] was inactive.

As to `CCCCCCCC/C=C\CCCCCCCC(=O)OC(CO)CO`, the Potency result in [1], in assay [2], in assay [4], in assay [6], in [9] and in assay [10] was “inactive” in each case. Besides, the Potency entry with Aromatase (Homo sapiens) is “inactive”. For the same compound, the outcome in assay [8] was inactive.

`NC(=O)Nc1ccc(Cl)cc1`: the Potency entry in assay [1], in assay [3], in assay [11], in [4], in assay [6] and in assay [12] was “inactive” throughout. For the same compound, the Potency result in [13], in [14], in assay [15], in assay [16], in [17] and in [10] was “inactive” throughout. Moreover, the Potency result with Aromatase (Homo sapiens) is “inactive”. Moreover, the compound was called inactive in assay [8].

Regarding `CC1CC(=O)NN=C1c1ccc(NCC(C)(C)NCC(O)COc2cc(Cl)ccc2C#N)cc1` (centres undefined), the Potency result in assay [1], in [4], in assay [6], in [12], in assay [13] and in assay [9] was “inactive” in each case. In addition, the Potency result (in assay [15]; in [16]; in [17]; in [10]; with Aromatase (Homo sapiens)) was “inactive” in each case. The figures for the Potency in assay [3] and in [11] were 0.376 µM (active) and 0.668 µM (active), respectively. Further, the result in assay [8] was inactive.

Take `CNC(=O)N(c1ccccc1)c1ccccc1`: the Potency entry in assay [1], in assay [2], in assay [11], in assay [4], in assay [5] and in [19] was “inactive” each time. In addition, the Potency result in [6], in assay [7], in assay [12], in [13], in [14] and in assay [9] was “inactive” throughout. Also, the Potency entry (in assay [15]; in [16]; in assay [17]; in [10]; in the assay with Aromatase (Homo sapiens)) was “inactive” each time. In addition, the call in assay [8] was inactive.

As to `Cc1ccc(/C=N/n2c(-c3ccccc3)csc2=S)cc1`, the Potency result in assay [1], in assay [4], in [6], in [12] and in [10] was “inactive” throughout. Besides, the Potency was 26.6 µM (active) in assay [2], 29.8 µM (active) in assay [11] and 23.7 µM (active) in [13]. Also, the result in assay [8] was inactive.

`Cc1cnc(C)c(C)n1`: the Potency result in assay [1], in assay [2], in assay [4], in assay [12], in assay [9] and in assay [10] was “inactive” each time. In addition, in the assay with Aromatase (Homo sapiens), the Potency result is “inactive”. Moreover, the compound was classed as inactive in assay [8].

With `CC(=O)Oc1ccc(C(=C2CCCCC2)c2ccc(OC(C)=O)cc2)cc1`, the Potency entry in assay [1], in assay [2], in [11], in assay [4], in [6] and in assay [14] was “inactive” each time. Moreover, the Potency entry (in assay [9]; in assay [15]; in assay [16]; in [10]; with Aromatase (Homo sapiens)) was “inactive” in each case.
